In paper PMC7826789 (International Journal of Molecular Sciences, 2021):

Key:
PIP5K2B = tested on: T1, PIP5K2B; settings: Compound Concentration (nM):1000
T1 construct: gene PIP4K2B

PIP5K2C = tested on: T2, PIP5K2C; settings: Compound Concentration (nM):1000
T2 construct: gene PIP4K2C

PKAC-alpha = tested on: T3, PKAC-alpha; settings: Compound Concentration (nM):1000
T3 construct: gene PRKACA

PKAC-beta = tested on: T4, PKAC-beta; settings: Compound Concentration (nM):1000
T4 construct: gene PRKACB

PKMYT1 = settings: Compound Concentration (nM):1000
PKN1 = settings: Compound Concentration (nM):1000
PKN2 = settings: Compound Concentration (nM):1000
PKNB(M.tuberculosis) = settings: 1 µM
PLK1 = settings: Compound Concentration (nM):1000
PLK2 = settings: Compound Concentration (nM):1000
PLK3 = settings: Compound Concentration (nM):1000
PLK4 = settings: Compound Concentration (nM):1000
PRKCD = settings: Compound Concentration (nM):1000
PRKCE = settings: Compound Concentration (nM):1000
PRKCH = settings: Compound Concentration (nM):1000
PRKCI = settings: Compound Concentration (nM):1000
PRKCQ = settings: Compound Concentration (nM):1000
PRKD1 = settings: Compound Concentration (nM):1000
PRKD2 = settings: Compound Concentration (nM):1000
PRKD3 = settings: Compound Concentration (nM):1000
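Further: KINOMEscan scanMAX binding as percent activity remaining versus control; lower means stronger binding.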

Row | SMILES | Percent Control (PIP5K2B) | Percent Control (PIP5K2C) | Percent Control (PKAC-alpha) | Percent Control (PKAC-beta) | Percent Control (PKMYT1) | Percent Control (PKN1) | Percent Control (PKN2) | Percent Control (PKNB(M.tuberculosis)) | Percent Control (PLK1) | Percent Control (PLK2) | Percent Control (PLK3) | Percent Control (PLK4) | Percent Control (PRKCD) | Percent Control (PRKCE) | Percent Control (PRKCH) | Percent Control (PRKCI) | Percent Control (PRKCQ) | Percent Control (PRKD1) | Percent Control (PRKD2) | Percent Control (PRKD3)
1 | CC(C)COC(=O)c1ccc2c(c1)/C(=C/Nc1ccc(S(N)(=O)=O)cc1)C(=O)N2 [GW416981X] | 100% | 65% | 100% | 100% | 100% | 100% | 71% | 86% | 100% | 59% | 83% | 64% | 100% | 100% | 100% | 100% | 100% | 100% | 100% | 61%
2 | CC1=C(C(=O)Nc2ccc3[nH]ncc3c2)C(c2ccc3ccccc3c2)CC(=O)N1 (stereo not drawn) [GSK270822A] | 100% | 83% | 64% | 68% | 90% | 45% | 76% | 87% | 73% | 100% | 82% | 88% | 100% | 100% | 100% | 80% | 82% | 100% | 100% | 22%
3 | CCc1ccc(Oc2nccc(-c3c(-c4ccc(F)cc4)ncn3C3CCNCC3)n2)cc1 [SB-242719] | 100% | 100% | 36% | 31% | 89% | 94% | 91% | 81% | 98% | 77% | 83% | 79% | 100% | 95% | 100% | 95% | 84% | 95% | 85% | 70%
4 | CC1=C(C(=O)Nc2ccc3[nH]ncc3c2)C(c2ccc(Cl)c(Cl)c2)CC(=O)N1 (stereo not drawn) [GSK299115A] | 99% | 82% | 81% | 63% | 77% | 39% | 65% | 85% | 70% | 100% | 84% | 87% | 100% | 94% | 100% | 91% | 95% | 100% | 85% | 47%
5 | COc1ccc(COc2ccc(Cc3cnc(N)nc3N)cc2OC)cc1 [GW632580X] | 100% | 100% | 91% | 100% | 100% | 82% | 100% | 69% | 100% | 100% | 97% | 72% | 71% | 100% | 100% | 88% | 79% | 100% | 100% | 100%
6 | COc1cccc(-n2ncc3c(N/N=C/c4ccncc4)ncnc32)c1 [GW784752X] | 91% | 19% | 100% | 99% | 100% | 100% | 100% | 100% | 88% | 94% | 88% | 84% | 100% | 100% | 99% | 72% | 100% | 100% | 100% | 91%
7 | O=C(Nc1n[nH]c2nc(-c3ccc(O)cc3)c(Br)cc12)C1CC1 [SB-725317] | 100% | 91% | 100% | 100% | 100% | 89% | 100% | 31% | 100% | 83% | 88% | 82% | 45% | 46% | 78% | 90% | 58% | 100% | 100% | 99%
8 | C[C@@H](Oc1cc(-n2cnc3ccc(OC4CCN(C)CC4)cc32)sc1C(N)=O)c1ccccc1Cl [GSK579289A] | 52% | 75% | 100% | 100% | 81% | 72% | 57% | 35% |  | 13% | 19% | 78% | 66% | 100% | 100% | 43% | 58% | 100% | 84% | 70%
9 | CCS(=O)(=O)c1ccc(OC)c(Nc2ncc(-c3cccc(OC)c3)o2)c1 [GW580509X] | 91% | 11% | 100% | 100% | 100% | 100% | 100% | 100% | 92% | 86% | 94% | 50% | 100% | 62% | 100% | 100% | 100% | 100% | 100% | 100%
10 | COc1ccc2[nH]c3c4[nH]c5ccc(OC)cc5c4c4c(c3c2c1)C(=O)NC4=O [GW296115X] | 100% | 28% | 87% | 89% | 97% | 42% | 52% | 67% | 90% | 95% | 88% | 1.4% | 93% | 75% | 35% | 63% | 44% | 68% | 62% | 75%
11 | COc1ccc2c(-c3ccnc(Nc4cccc(OC(F)(F)F)c4)n3)cnn2n1 [GW810372X] | 100% | 32% | 100% | 100% | 100% | 100% | 76% | 82% | 91% | 100% | 83% | 100% | 99% | 100% | 94% | 100% | 100% | 100% | 100% | 100%
12 | NS(=O)(=O)c1ccc(Nc2ncc(-c3ccccc3)o2)cc1 [GW572399X] | 100% | 29% | 100% | 100% | 100% | 100% | 100% | 76% | 100% | 86% | 86% | 100% | 100% | 100% | 100% | 100% | 100% | 100% | 100% | 61%
13 | COc1cc2ncnc(Nc3ccc4c(cnn4Cc4ccccc4)c3)c2cc1OC.Cl [GW282449A] | 100% | 73% | 100% | 37% | 100% | 100% | 100% | 100% | 91% | 100% | 100% | 100% | 100% | 64% | 100% | 100% | 100% | 100% | 100% | 98%
14 | NS(=O)(=O)c1ccc(N/N=C2\C(=O)Nc3ccc(-c4cnco4)cc32)cc1 [GW276655] | 69% | 100% | 88% | 94% | 95% | 100% | 87% | 78% | 77% | 83% | 76% | 60% | 75% | 100% | 100% | 54% | 81% | 100% | 94% | 100%
15 | C/C(Nc1ccc(S(N)(=O)=O)cc1)=C1/C(=O)Nc2ccccc21 [GW335962X] | 100% | 93% | 100% | 87% | 91% | 83% | 74% | 83% | 90% | 87% | 83% | 74% | 95% | 96% | 100% | 100% | 81% | 100% | 100% | 86%
16 | Nc1ncnc2occ(-c3ccc(NC(=O)Nc4cc(C(F)(F)F)ccc4F)cc3)c12 [GW770249X] | 100% | 77% | 100% | 100% | 100% | 100% | 90% | 100% | 100% | 1.9% | 16% | 80% | 76% | 94% | 100% | 100% | 100% | 100% | 100% | 85%
17 | COc1ccccc1-c1cc(/C=C2\C(=O)Nc3ncc(Br)cc32)cc(Br)c1O [GW442130X] | 100% | 100% | 95% | 100% | 100% | 100% | 36% | 74% | 95% | 100% | 89% | 80% | 100% | 100% | 86% | 100% | 100% | 83% | 100% | 100%
18 | Cl.O=C(O[C@H]1CN[C@H](C#Cc2cc3ncnc(Nc4ccc5c(cnn5Cc5ccccc5)c4)c3s2)C1)N1CCOCC1 [GSK200398A] | 100% | 98% | 100% | 93% | 96% | 88% | 69% | 91% | 76% | 92% | 91% | 69% | 100% | 88% | 100% | 100% | 64% | 100% | 93% | 100%
19 | COc1cc(/C=N/Nc2ncnc3[nH]ncc23)ccc1O [GW578748X] | 74% | 24% | 100% | 100% | 100% | 100% | 100% | 50% | 84% | 31% | 52% | 36% | 78% | 100% | 100% | 63% | 96% | 100% | 100% | 85%
20 | COc1cc(C=NNc2ncnc3c2cnn3-c2ccccc2)ccc1O [GW513184X] | 59% | 1.4% | 100% | 100% | 100% | 81% | 100% | 86% | 100% | 37% | 71% | 77% | 100% | 88% | 100% | 100% | 86% | 100% | 100% | 100%
